Compound activity as filed in PubChem BioAssay.
WRN helicase inh: inhibitors of human WRN helicase | Potency, µM (highest dose often 114 µM), for inactives: at the top dose activity change, negative = inhibition, most hits filed as inhibitors | 360,000 compounds, 0.46% hits | WRN helicase unwinding, fluorescent forked duplex, kinetic | Q14191; further: on the % scale 0 is the no-effect control and ±100 the full control effect; nearly all actives have a fitted effect of over 55% in size
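Kinetic red-fluorescence monitoring (525/598 nm) tracks WRN helicase activity after 100 nM fluorophore-quencher forked duplex and 2 mM ATP are added to 20 nM enzyme pretreated 15 min at room temperature with compound.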
Pol beta inh: blocks human DNA polymerase beta activity; Pol beta primer extension/strand displacement, fluorescence kinetic; Potency, µM (doses to about 114 µM), for inactives: top-dose activity change, negative = inhibition, hits mostly inhibitors; 340,000 compounds, 1.3% hits; AID 485314; further: on the % scale 0 is the no-effect control and ±100 the full control effect
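Homogeneous kinetic assay of primer extension and strand displacement by 10 nM Pol beta, preincubated 15 min at room temperature with compound before 50 nM substrate (final) was added. Read at 0 and 10 min; four-parameter Hill fit.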
POLI inh: blocks human DNA polymerase iota activity; 390,000 compounds, 1% hits; Q9UNA4; Pol iota fluorescent replication assay, 10 min; AID 588590; Potency, µM (series often up to 115 µM), for the others: at the top dose activity, negative = inhibition, usual class: inhibitors
Target sequence (Q9UNA4 whole entry, looked up): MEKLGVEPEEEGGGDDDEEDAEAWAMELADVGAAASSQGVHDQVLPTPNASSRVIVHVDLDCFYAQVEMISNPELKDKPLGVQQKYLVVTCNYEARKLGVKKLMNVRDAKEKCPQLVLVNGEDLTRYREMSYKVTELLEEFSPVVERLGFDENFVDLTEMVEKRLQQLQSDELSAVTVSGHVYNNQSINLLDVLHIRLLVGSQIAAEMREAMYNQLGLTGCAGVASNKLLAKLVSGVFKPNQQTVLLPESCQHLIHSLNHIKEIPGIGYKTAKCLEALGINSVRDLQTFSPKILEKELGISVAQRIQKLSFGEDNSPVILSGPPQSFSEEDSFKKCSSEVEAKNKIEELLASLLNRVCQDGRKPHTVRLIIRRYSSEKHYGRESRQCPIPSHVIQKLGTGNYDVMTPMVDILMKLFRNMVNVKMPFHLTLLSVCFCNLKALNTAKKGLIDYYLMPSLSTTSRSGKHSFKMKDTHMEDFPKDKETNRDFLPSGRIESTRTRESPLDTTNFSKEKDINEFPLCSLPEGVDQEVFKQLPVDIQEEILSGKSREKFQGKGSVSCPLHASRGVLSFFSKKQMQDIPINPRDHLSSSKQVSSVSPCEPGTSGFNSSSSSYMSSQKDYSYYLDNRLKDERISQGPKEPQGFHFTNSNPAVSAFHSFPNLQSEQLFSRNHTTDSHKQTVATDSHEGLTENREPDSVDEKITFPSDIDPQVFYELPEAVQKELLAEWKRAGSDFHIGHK
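Fluorescent replication assay read twice, at 0 min and 10 min after adding 50 nM (final) substrate. Enzyme (10 nM) and compounds were first incubated 15 min at room temperature; enzyme-free buffer wells were negative controls.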
Pol kappa inh: inhibitors of human DNA polymerase kappa; purified Pol kappa, fluorescent DNA synthesis assay, 10 min; Potency, µM (titrated, usually from 107 µM), inactives show at the top dose activity, negative = inhibition, actives largely listed as inhibitors; 400,000 compounds, 0.53% hits; AID 588579; further: on the % scale 0 is the no-effect control and ±100 the full control effect
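Pol kappa 10 nM + cpd, 15 min RT; start w/ substrate 50 nM final; fluorescence kinetic read, 0 and 10 min. Neg ctrl: buffer, no enzyme.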
POLH inh: inhibitors of human DNA polymerase eta; recombinant Pol eta, fluorescent DNA replication assay; Potency, µM (highest dose often 114 µM), for inactives: at the highest dose activity change, negative = inhibition, usual class: inhibitors; Q9Y253; 390,000 compounds, 1.2% hits; further: on the % scale 0 is the no-effect control and ±100 the full control effect
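Pol eta (10 nM) was preincubated with compounds for 15 min at room temperature, after which fluorescent replication substrate (50 nM final) was added to start the reaction. Fluorescence was read kinetically at 0 and 10 min.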
An asterisk follows results filed as active; ? = inconclusive; / = not tested or not shown; [ ] = another dose, or the depositor's remark. Sampled rows, rich in hits. Any-hit rate of the full collection: about 2.3%. The call rests on the fitted dose curve; in most records, active means well fitted curve in the direction sought with a large enough effect; inconclusive means small, poorly fitted or top-dose-only effect, or another doubt; inactive means no such curve, though single readings can be large; an effect the other way counts as inactive or inconclusive. Potency means the concentration at half of the fitted maximal effect.

SMILES	WRN helicase inh	Pol beta inh	POLI inh	Pol kappa inh	POLH inh
CC(=O)Nc1ccc(NC(=O)CSc2ccccn2)cc1	-24.1%[57.1 µM]	4.7%	18.8%	-22.8%	-2.2%
CC(C)CS(=O)(=O)c1oc(-c2ccc(F)cc2)nc1S(=O)(=O)c1ccccc1	/	18.6%	?	-4.7%	-9.0%
O=C(CSc1nc(NS(=O)(=O)c2ccccc2)cc(=O)[nH]1)Nc1cccc(C(F)(F)F)c1	-15.7%	?	?	-24.9%	-23.4%
O=C(N/N=C/c1ccc(O)c(O)c1O)/C(=C/c1ccc([N+](=O)[O-])cc1)NC(=O)c1ccccc1	39.8µM*	7.4%	?	-38.8%	-11.6%
COc1cc(NC(=O)CSc2ccc(-c3ccco3)nn2)cc(OC)c1	-9.2%	?	50.1µM*	-32.6%	-17.4%
O=C(Cn1c(O)c(/C=C2\C=Nc3ccc(Br)cc32)sc1=O)N1CCCC1	-15.8%	-3.3%	?	-15.6%	-15.6%
Nc1ccc(/C=C/c2ccnc3ccccc23)cc1[N+](=O)[O-]	/	/	?	1.6%	/
COC(=O)c1ccc(COc2ccc3c(C)c(C)c(=O)oc3c2)o1	-5.9%	56.2µM*	?	-6.0%	-15.2%
CC1CCN(S(=O)(=O)c2cc(C(=O)N3CCN(c4cccc(Cl)c4)CC3)n(C)c2)CC1	/	30.5%	-22.5%	-7.5%[60.1 µM]	-10.4%
Cc1cccn2c(=O)c3cc(C(=O)NCCc4ccc(S(N)(=O)=O)cc4)n(C)c3nc12	/	?	-27.1%	-31.3%	79.4µM*
CSCc1c(C(=O)OCC(=O)c2ccc[nH]2)oc2ccccc12	-8.3%[11.6 µM]	/	50.1µM*	?	?
Cc1ccc(C2C=C(c3ccccc3)Nc3nc(NS(=O)(=O)c4ccccc4)nn32)cc1 (centres undefined)	/	18.0%	-2.3%	2.0%	?
Cc1ccc(Cn2c(C(C)Nc3nc(-c4ccc(C)cc4)cs3)nc3cc(Cl)c(Cl)cc32)cc1 (centres undefined)	?	31.6µM*	-15.4%	-13.1%	-28.5%
O=C(Cc1ccc(S(=O)(=O)N2CCOCC2)s1)Nc1ccccc1Br	-7.3%	35.5µM*	?	?	?
O=C(CC(=O)N/N=C/c1cccs1)NCc1ccccc1	2.4%	0.1%	28.2%	-7.8%	-20.7%
O=C(COC(=O)c1ccc([N+](=O)[O-])o1)NCCCc1ccccc1	22.2%	/	?	-23.5%	89.1µM*
CN(CC(=O)Nc1ccc(Cl)cc1)C(=O)CCc1c[nH]c2ccccc12	?	35.9%	132.8%	-4.9%	-15.8%
Cc1occc1C(=O)NCc1ccc2c(c1)OCO2	7.5%	0.8%	8.9%	-21.9%	?
COc1cccc2c1C(=O)/C(=C/c1ccc(N(C)C)cc1)C2	/	/	7.9%	-3.0%	/
Cc1[nH][nH]c(=O)c1C(c1c(C)[nH][nH]c1=O)c1cn(Cc2ccccc2Cl)c2ccccc12	-32.3%	-15.5%	5.62µM*	-15.0%	?
Nc1cc([N+](=O)[O-])ccc1N1C(=O)CCCC1=O	-12.1%	39.8µM*	?	-19.6%	8.8%
CC(NC(=O)/C(C#N)=C/c1ccco1)c1ccccc1 (centres undefined)	1.8%	-25.2%	-3.8%	-5.7%	-4.6%
COc1ccc(NC(=O)CSc2nc(SC)ns2)cc1	1.7%	89.1µM*	7.5%	0.8%	-10.4%
O=C(Nc1nnc(SCCC2OCCO2)s1)C1CC(=O)N(c2ccc(F)cc2)C1 (centres undefined)	?	44.7µM*	?	-41.6%	20µM*
CCCCC1=CC2=C(c3ccco3)C(=O)C(C)(OC(=O)c3ccc(OC)cc3)C(=O)C2=CN1Cc1ccc2c(c1)OCO2 (centres undefined)	-5.8%[11.6 µM]	35.5µM*	?	-7.3%	5.7%
SMILES	WRN helicase inh	Pol beta inh	POLI inh	Pol kappa inh	POLH inh
CSc1ccc(/C=C2\C=Cc3cc([N+](=O)[O-])ccc32)cc1	/	/	-6.0%	-6.9%	/
O=C1C(=O)c2ncccc2-c2cccnc21	/	/	/	8.91µM*	/
O=C(COC(=O)c1ccc(Br)o1)Nc1nc2c(F)c(F)c(F)cc2s1	-15.3%	11.2µM*	-28.8%	?	56.2µM*
O=S(=O)(c1cccc(F)c1)N1CCC(Oc2ccc(-n3cnnn3)cc2)CC1	/	1.1%	17.6%	0.2%	-2.4%
C=CCOc1c(OC)cc(Cl)cc1C1NC(=O)NC(C)=C1C(C)=O (centres undefined)	7.7%[57.1 µM]	26.0%	28.0%	-9.9%	10.9%
O=C(COc1ccc(Cl)cc1Cl)NCc1ccco1	-4.9%	18.1%	-2.1%	-12.9%	0.4%
COc1ccc(N=C2S/C(=C\c3ccco3)C(=O)N2CC(C)C)cc1	8.9%	79.4µM*	-3.2%	-2.3%	-10.1%
